Experimental findings from PubChem BioAssay (NCATS) are described below.

Each structure is given as a SMILES string. Records with an inconclusive call do not appear. A number with no mark means an inactive call. Active and inactive are the calls of the source. Calls follow the shape of the dose curve; as a rule, active = well fitted inhibition curve with a large enough effect; inconclusive = small, poorly fitted or top-dose-only effect; inactive = flat fitted curve, though single readings scatter.
% is scaled to controls: 0 for no effect and ±100 for the full control effect; potency is read from the fitted curve at half-maximal effect.

The test system of one assay is HEK293. Put plainly: Cytotoxic Profiling of Annotated Libraries Using Quantitative High-Throughput Screening (AID 1296008). Also: nearly all actives have a fitted effect of over 60% in size. The following applies: Five cell lines viability, CellTiter-Glo ATP luminescence, 48-72 h; max response: active compounds read low. The procedure, abridged:
(§1)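 Cells exposed to compounds for 48 or 72 hr at 37 degrees Celsius. Viability read as ATP-coupled luminescence with CellTiter-Glo after 10 min at room temperature.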
A general note: ATP-based viability assays read luminescence as a measure of living cells.
Take `C/C=C/C=N/NC(=O)c1ccncc1`: the max response is -6.37%.

Consider `CCOc1ccccc1C(N)=O`, for which the max response is -2.36%.

Turning to `NCCNc1cccc2ccccc12`, the max response was -7.17%.

In the case of `C[N+]12CCC(CC1)C(OC(=O)C(O)(c1ccccc1)c1ccccc1)C2` (configuration not stated), the max response is -6.95%.

Consider `CC1(COc2ccc(CC3SC(=O)NC3=O)cc2)CCCCC1` (configuration not stated), for which the max response was 0.676%. Turning to `O=C(Oc1cccc2cccnc12)c1ccccc1`, the max response was -102%. Take `CCN1CCN(C(=O)N[C@@H](C(=O)N[C@@H]2C(=O)N3C(C(=O)O)=C(CSc4nnnn4C)CS[C@H]23)c2ccc(O)cc2)C(=O)C1=O`: the max response was -4.75%. Regarding `O=C(O)P(=O)(O)O`, the max response is 0.892%.

Consider `O=S(c1cc(Cl)cc(Cl)c1O)c1cc(Cl)cc(Cl)c1O`, for which the max response is -2.46%.

With `CN1CCN(CCC(=O)N2c3ccccc3Sc3ccc(C(F)(F)F)cc32)CC1`, the Potency is 23.7 µM (active). With `C=C1c2cccc(O)c2C(O)=C2C(=O)[C@]3(O)C(O)=C(C(N)=O)C(=O)[C@@H](N(C)C)[C@@H]3[C@@H](O)[C@H]12`, the max response was -1.35%. On to `Nc1ccc(C(=O)NCC(=O)O)cc1`, for which the max response is 0.145%. On to `CN1CCN(C2=Nc3ccccc3Sc3ccc(Cl)cc32)CC1`, for which the max response is -15.3%. As for `C#C[C@]1(O)CC[C@H]2[C@@H]3CCc4cc(OC)ccc4[C@H]3CC[C@@]21C`, the max response is -6.93%. Take `Cc1cn([C@H]2C[C@H](F)[C@@H](CO)O2)c(=O)[nH]c1=O`: the max response is 0.5%.

Take `O=C(Nc1ccc([N+](=O)[O-])cc1)Nc1ccc([N+](=O)[O-])cc1`: the Potency is 8.41 µM (active). For `O=C(O)Cc1csc(-c2ccc(Cl)cc2)n1`, the max response was -0.458%.

For the compound `COc1cc([C@H]2Oc3cc([C@H]4Oc5cc(O)cc(O)c5C(=O)[C@@H]4O)ccc3O[C@@H]2CO)ccc1O`, the max response is -17.6%. As for `Nc1nc(Cl)nc2c1ncn2[C@@H]1O[C@H](CO)[C@@H](O)[C@@H]1F`, the Potency is 1.5 µM (active). On the same count and under the same terms, then `CC(=O)O[C@]1(C(C)=O)CC[C@H]2[C@@H]3C=C(Cl)C4=CC(=O)CC[C@]4(C)[C@H]3CC[C@@]21C`, with 18.8 µM (active).

For the compound `CCNC(=O)NCc1cccc(Cl)c1`, the max response is 4.87%.

For the next assay, the system named is HaCat. The description is as above. Conditions: Five cell lines viability, CellTiter-Glo ATP luminescence, 48-72 h; max response: active compounds read low. The procedure, abridged:
as §1
For the compound `CCCN(CCC)S(=O)(=O)c1ccc(C(=O)O)cc1`, the Potency was 18.8 µM (active). For `CC(C)Cc1ccc(CC(=O)O)cc1`, the max response was -0.56%. For `c1ccc(CC2=NCCN2)cc1`, the max response is -10.1%. In the case of `CC(C)[N+](C)(C)CC(O)COc1cccc2ccccc12` (configuration not stated), the max response is -6.06%. As to `CC(C)(C)NCC(O)COc1cccc2c1C[C@H](O)[C@H](O)C2` (some centres not stated), the compound was called inactive. For the compound `OCc1ccccn1`, the outcome was inactive.

`Cc1cc(C)cc(OCC2CNC(=O)O2)c1` (configuration not stated): the max response was -13.4%. Take `C[C@H]1O[C@@H](O[C@H]2CC[C@@]3(C)[C@H](CC[C@@H]4[C@@H]3C[C@@H](O)[C@]3(C)[C@@H](C5=CC(=O)OC5)CC[C@]43O)C2)C[C@H](O)[C@@H]1O[C@H]1C[C@H](O)[C@H](O[C@H]2C[C@H](O)[C@H](O[C@@H]3O[C@H](CO)[C@@H](O)[C@H](O)[C@H]3O)[C@@H](C)O2)[C@@H](C)O1`: the Potency was 0.596 µM (active). For `O=[N+]([O-])c1ccc(/C=N\O)o1`, the max response is 1.07%. Still for that read-out and setting: then `CC(=O)OCC1=C(C(=O)O)N2C(=O)[C@@H](NC(=O)CSc3ccncc3)[C@H]2SC1`, with 0.118%; and `CC(=O)NCCCCCC(=O)O`, with -2.92%. For `O=C1C(CCS(=O)c2ccccc2)C(=O)N(c2ccccc2)N1c1ccccc1` (configuration not stated), the outcome was inactive. For `CC(=O)Nc1ccc(OCC(O)CNC(C)C)cc1` (configuration not stated), the result was inactive. For the compound `NS(=O)(=O)c1ccc(Cl)c(S(N)(=O)=O)c1`, the max response is -3.23%. Same read-out and setting: with `CC[C@H](c1ccc(O)cc1)[C@@H](CC)c1ccc(O)cc1` the figure was 0.0962%; with `C/C=C/C=N/NC(=O)c1ccncc1`, 0.247%. As for `CCOc1ccccc1C(N)=O`, the max response was 1.44%. With `NCCNc1cccc2ccccc12`, the max response was -24.9%. Take `C[N+]12CCC(CC1)C(OC(=O)C(O)(c1ccccc1)c1ccccc1)C2` (configuration not stated): the max response was -16.2%. With `CC1(COc2ccc(CC3SC(=O)NC3=O)cc2)CCCCC1` (configuration not stated), the compound was classed as inactive. Turning to `O=C(Oc1cccc2cccnc12)c1ccccc1`, the max response was -16.2%. `CCN1CCN(C(=O)N[C@@H](C(=O)N[C@@H]2C(=O)N3C(C(=O)O)=C(CSc4nnnn4C)CS[C@H]23)c2ccc(O)cc2)C(=O)C1=O`: the max response was -2.57%. `O=C(O)P(=O)(O)O`: the max response was -5.53%. `O=S(c1cc(Cl)cc(Cl)c1O)c1cc(Cl)cc(Cl)c1O`: the max response was -16.1%.

As to `CN1CCN(CCC(=O)N2c3ccccc3Sc3ccc(C(F)(F)F)cc32)CC1`, the outcome was inactive.

For the compound `C=C1c2cccc(O)c2C(O)=C2C(=O)[C@]3(O)C(O)=C(C(N)=O)C(=O)[C@@H](N(C)C)[C@@H]3[C@@H](O)[C@H]12`, the max response was -8.16%. On the same count and under the same terms, then `Nc1ccc(C(=O)NCC(=O)O)cc1`, with 0.603%; and `CN1CCN(C2=Nc3ccccc3Sc3ccc(Cl)cc32)CC1`, with -2.52%; and `C#C[C@]1(O)CC[C@H]2[C@@H]3CCc4cc(OC)ccc4[C@H]3CC[C@@]21C`, with -21.7%. Turning to `Cc1cn([C@H]2C[C@H](F)[C@@H](CO)O2)c(=O)[nH]c1=O`, the outcome was inactive.

On to `O=C(Nc1ccc([N+](=O)[O-])cc1)Nc1ccc([N+](=O)[O-])cc1`, for which the outcome was inactive. In the case of `O=C(O)Cc1csc(-c2ccc(Cl)cc2)n1`, the max response is -16.3%. For the compound `COc1cc([C@H]2Oc3cc([C@H]4Oc5cc(O)cc(O)c5C(=O)[C@@H]4O)ccc3O[C@@H]2CO)ccc1O`, the max response is -5.16%. Consider `Nc1nc(Cl)nc2c1ncn2[C@@H]1O[C@H](CO)[C@@H](O)[C@@H]1F`, for which the Potency is 1.06 µM (active). As for `CC(=O)O[C@]1(C(C)=O)CC[C@H]2[C@@H]3C=C(Cl)C4=CC(=O)CC[C@]4(C)[C@H]3CC[C@@]21C`, the outcome was inactive. For the compound `CCNC(=O)NCc1cccc(Cl)c1`, the max response is -5.45%.
